High-throughput results (PubChem)
Shiga toxin inh: A qHTS for Small Molecule Inhibitors of Shiga Toxin; inhibition, % at 38.7 µM; Vero cells, Shiga toxin protein synthesis inhibition reporter; 290,000 compounds, 9.2% hits; in the data active = inhibition mostly above about 28%, no sharp cut-off; inactive = mostly below about 43%; also: 0% is about no effect
LmPK inh: qHTS Assay for Inhibitors of Leishmania Mexicana Pyruvate Kinase (LmPK); purified LmPK, Kinase-Glo ATP luminescence, 1 h; Potency, µM (doses to about 57.5 µM), for inactives: at the top dose activity change, negative = inhibition, usual class: inhibitors; 290,000 compounds, 0.37% hits; AID 1721, 2009; also: potency is read from the fitted curve at half-maximal effect; % is scaled to controls: 0 for no effect and ±100 for the full control effect
Target sequence (Q27686 whole entry, looked up): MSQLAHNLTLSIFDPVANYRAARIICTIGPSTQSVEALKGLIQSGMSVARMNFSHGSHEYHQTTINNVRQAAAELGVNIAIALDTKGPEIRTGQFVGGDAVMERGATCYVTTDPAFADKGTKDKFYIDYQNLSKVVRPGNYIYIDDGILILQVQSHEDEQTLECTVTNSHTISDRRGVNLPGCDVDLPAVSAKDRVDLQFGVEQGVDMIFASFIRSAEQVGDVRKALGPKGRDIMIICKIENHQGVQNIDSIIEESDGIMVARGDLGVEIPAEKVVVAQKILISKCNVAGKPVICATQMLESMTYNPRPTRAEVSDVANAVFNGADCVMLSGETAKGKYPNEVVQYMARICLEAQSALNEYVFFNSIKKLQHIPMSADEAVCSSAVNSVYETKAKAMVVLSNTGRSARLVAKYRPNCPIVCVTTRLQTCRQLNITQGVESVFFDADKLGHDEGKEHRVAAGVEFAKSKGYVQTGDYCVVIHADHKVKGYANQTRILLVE
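In 50 mM imidazole pH 7.2 with 7 mM MgCl2, LmPK (0.1 nM) turned over PEP (0.5 mM) and ADP (0.1 mM) for 1 h at room temperature. Luciferase read-out of ATP.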
Cycloheximide cs: Cycloheximide Counterscreen for Small Molecule Inhibitors of Shiga Toxin. cell reporter, cycloheximide protein synthesis inhibition counterscreen. max response, %. 300,000 compounds, 12% hits. AID 2314, 2010; in the data active = max response mostly above about 13%, no sharp cut-off; inactive = mostly below about 14%; also: read at 38.3 µM for the half of the compounds with a filed dose; 0% is about no effect
Sm TGR block: qHTS Assay for the Inhibitors of Schistosoma Mansoni Peroxiredoxins. Schistosoma mansoni thioredoxin glutathione reductase (TGR), Q962Y6. purified TGR, DTNB reduction, TNB absorbance 405 nm. Potency, µM (top dose mostly 114 µM), for inactives: at the highest dose activity change, negative = inhibition, actives largely listed as inhibitors. 360,000 compounds, 3% hits; also: potency is read from the fitted curve at half-maximal effect; % is scaled to controls: 0 for no effect and ±100 for the full control effect; nearly all actives have a fitted effect of over 60% in size
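Kinetic colorimetric format: TGR-catalysed, NADPH-driven DTNB reduction monitored via TNB absorbance. Enzyme dispensed at 20 nM; compound exposure 15 min at room temperature before reaction start.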
FBPA Giardia inh: qHTS Assay for Inhibitors of Fructose-1,6-bisphosphate Aldolase from Giardia Lamblia | A8B2U2 | purified Giardia FBPA | Potency, µM (titrated, usually from 59.6 µM), without a hit: at the top dose activity, negative = inhibition, actives largely listed as inhibitors | 290,000 compounds, 0.71% hits | AID 2451, 2010; also: potency is read from the fitted curve at half-maximal effect; % is scaled to controls: 0 for no effect and ±100 for the full control effect; nearly all actives have a fitted effect of over 55% in size
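Giardia FBPA (40 nM reagent) was preincubated 10 min at RT with compound (up to 57.5 uM final), then substrate plus GAPDH/TPI/NAD/arsenate coupling system with diaphorase/resazurin was added; resorufin fluorescence (525/598 nm) was read after 20 min.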
TbPYK inhibitor: qHTS of Trypanosoma Brucei Inhibitors. pyruvate kinase (Trypanosoma brucei), Q57TT1. TbPYK enzyme, Kinase-Glo Plus ATP luminescence, 45 min. Potency, µM (titrated, usually from 76.8 µM), for the others: at the top dose activity, negative = inhibition, actives largely listed as inhibitors. 410,000 compounds, 0.12% hits; also: potency is read from the fitted curve at half-maximal effect; % is scaled to controls: 0 for no effect and ±100 for the full control effect; nearly all actives have a fitted effect of over 50% in size
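Readout: single end-point luminescence (Kinase-Glo Plus, 10 min). Reaction conditions were TbPYK/substrate plus 130 uM ADP, 45 min at RT, pH 7.2 TEA buffer. No-enzyme wells served as controls, and data were normalized before concentration-response fitting.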
Active calls of the source: *; ? = inconclusive; nt = no result shown; + = active, no number; [ ] = dose if it differs, or a comment. Only a selection was taken, and hits are over-represented in it overall. Unless noted, calls follow the shape of the dose curve; as a rule, active = well fitted curve in the direction sought with a large enough effect; inconclusive = small, poorly fitted or top-dose-only effect, or another doubt; inactive = no such curve, though single readings can be large; an effect the other way counts as inactive or inconclusive.

SMILES	Shiga toxin inh	LmPK inh	Cycloheximide cs	Sm TGR block	FBPA Giardia inh	TbPYK inhibitor
CCOc1ccc(C=C2SC(=O)N(CCN)C2=O)cc1	-17	nt	-18	nt	0%	nt
CON(C)C(=O)Nc1ccc(Br)c(Cl)c1	54*	nt	27*	nt	-6%	nt
O=C(CCCC(=O)N1CCc2ccccc21)N1CCc2ccccc21	-11	0%	-2	-3%	9%	4%
O=C(c1cc(C(F)(F)F)cc(C(F)(F)F)c1)N1CCC2(CCCN(c3ncccn3)C2)CC1	nt	nt	nt	nt	0%	2%
CCC(=O)Nc1ccc(NC(=O)Cc2ccccc2)cn1	-3	-4%	-4	0%	-28%	-6%
CC(/C=C/c1ccccc1)=N\NC(=O)c1ccc(Br)cc1	16	-11%	-4	5%	9%	-3%
O=C(N/N=C/c1oc(O)c2ccccc12)c1ccccc1	62*	-5%	17	?	-1%	-11%
CCOc1cc(/C=C(/C#N)c2nc3ccccc3[nH]2)ccc1Oc1ccc([N+](=O)[O-])cn1	17	-1%	11*	-1%	-15%	-4%
Cc1ccc(C(=O)/C=C/Nc2ccc(S(=O)(=O)Nc3cc(C)nc(C)n3)cc2)cc1	29	5%	29*	-43%	-9%	-3%
COc1ccc(-c2coc3cc(OC4OC(CO)C(O)C(O)C4O)cc(O)c3c2=O)cc1 (stereo not drawn)	nt	nt	nt	-2%	7%	1%
COc1cc(SC)ccc1C(=O)NCc1ccccc1	36*	-2%	26*	-7%	-9%	-6%
O=C(NCCCN1CCN(c2cccc(Cl)c2)CC1)Nc1ccccc1C(F)(F)F	nt	nt	nt	4%	nt	6%
CCCOc1ccc(/C=N/Nc2ccccn2)cc1OC	88*	3%	50*	0%	2%	-24%
Cc1nc2ccc(NC(=O)C3(C)CCCN(C(C)C)C3)cc2o1 (stereo not drawn)	nt	nt	nt	nt	nt	-5%
Cc1ccc(C(=O)Nc2ccc(C(=O)N/N=C/c3c[nH]c4ccccc34)cc2)cc1	-6	3%	12	-7%	-11%	-1%
Cc1cccc(C(=O)Nc2cccc(NC(=O)c3ccccc3)c2)c1	12	1%	9	-5%	-4%	0%
O=C(NNC(=O)c1ccco1)c1ccccc1	19	1%	19*	?	0%	-3%
c1cncc(CSc2nnc3ccc(-c4cccs4)nn23)c1	-10	0%[11.5 µM]	2	-3%	-3%	2%
CCCSc1oc(-c2cccs2)nc1S(=O)(=O)c1ccc(C)cc1	nt	nt	nt	10%	nt	-2%
CCc1ccc(NC(=O)CC2C(=O)N(c3cccc(C)c3)C(=O)N2Cc2cccs2)cc1 (stereo not drawn)	nt	nt	nt	0%	nt	-5%
Cc1cc(C)c(C(=O)CSc2nc3ccccc3c(=O)[nH]2)cc1C	-2	7%	-1	-6%	1%	5%
Cc1nc(Nc2ccccc2)sc1-c1ccccc1	88*	-9%	35*	1%	-16%	-5%
N#C/C(=C\c1ccccc1[N+](=O)[O-])c1nc(C2CC2)cs1	58*	-1%	57*	-17%	-3%	-12%
COC(=O)C(=Nc1ccccc1)/C(C(=O)C(=O)N(C)c1ccccc1)=C(\O)c1ccccc1	119*	-1%	44*	-13%	-17%	-5%
COC(=O)c1scc(-c2ccc(C)cc2)c1S(=O)(=O)Nc1cc(OC)c(OC)c(OC)c1	nt	nt	nt	1%	nt	0%
SMILES	Shiga toxin inh	LmPK inh	Cycloheximide cs	Sm TGR block	FBPA Giardia inh	TbPYK inhibitor
O=C(COC(=O)c1ccccc1)c1ccc(Br)cc1	115*	?	47*	-18%	-2%	-4%
Cc1ccc(-c2cc(C(=O)NCc3ccco3)no2)cc1	43*	-3%	28*	-5%	7%	2%
Oc1ccc(Cl)cc1C1=Nc2ccccc2N=C(c2ccccc2)C1	nt	nt	nt	-3%	nt	0%
Cn1nnc2cc(C(=O)Nc3cccnc3)ccc21	7	-4%	6	8%	0%	-3%
C=CCn1c(SCC(=O)NCC)nnc1-c1cc2c(s1)CCC(CC)C2 (stereo not drawn)	94*	3%	42*	0%	8%	3%
CCOc1ccc(NC(=O)NC(C)CC)cc1 (stereo not drawn)	42*	-10%	40*	-1%	2%	5%
CCCc1cnc(N2CCN(S(C)(=O)=O)CC2)nc1	41	-2%	23*	2%	8%	-3%
O=[N+]([O-])c1cc(S(=O)(=O)N2CCCCC2)ccc1NCCCN1CCOCC1	42*	0%	43	14%	0%	-12%
Cc1ccc2scc(N3CCCCC3C)c(=O)c2c1 (stereo not drawn)	nt	nt	nt	-2%	nt	-2%
Cc1cc(Cn2nnc(-c3ccc(Br)cc3)n2)cc(C)c1O	nt	nt	nt	-30%	nt	-7%
Cc1ccc(NC(=O)c2ccc3nsnc3c2)c(Cl)c1	105*	-3%	58*	-6%	1%	-2%
CCOc1ccc(NC(=O)CN2CCN(CC(=O)Nc3ccc(F)cc3)CC2)cc1	-8	3%	-5	?	-1%	-13%
Cc1ccc(NC(=O)c2ccc3c(c2)nnn3C)cc1	35*	1%	13	-10%	0%	-13%
O=C(Nc1ccc([N+](=O)[O-])cc1)c1ccccc1	73*	-1%	47*	6%	0%	1%
O=C(c1ccccc1)N1N=C(c2cccs2)CC1c1ccccc1O (stereo not drawn)	11	7%	-2	6%	-6%	-7%
CCN(CC)S(=O)(=O)c1ccc(NC2c3ccccc3C(=O)N2Cc2ccco2)cc1 (stereo not drawn)	5	3%	1	22µM*	9%	-22%
O=C(Cc1c(F)cccc1Cl)NC1=NCCS1	3	4%	20*	-5%	-2%	3%
O=S(=O)(NCc1csc(-c2ccccc2)n1)c1ccc(Cl)s1	-6	2%	5	-4%	?	0%
CC(C)CN(C(=O)c1cccc(S(=O)(=O)N2CCN(Cc3ccccc3)CC2)c1)C1CCS(=O)(=O)C1 (stereo not drawn)	nt	nt	nt	-9%	nt	5%
COC(=O)NNC(=O)c1ccc(C(C)(C)C)cc1	23*	0%	30*	4%	-1%	14%
C=C(C)CSc1nc2ccccc2[nH]1	59*	-14%	29*	1%	-15%	-5%
N/C(=N\OC(=O)c1cccc(C(F)(F)F)c1)c1cnccn1	59*	1%	30*	-5%	nt	3%
